High-throughput results as filed in PubChem.
This is a sample that favours compounds with a hit; in the whole collection about 2.4% have one here.
WRN helicase inh-1: qHTS for Inhibitors of WRN Helicase | WRN helicase unwinding, fluorescent forked duplex, kinetic | Potency, µM (doses to about 114 µM), without a hit: top-dose activity change, negative = inhibition, most hits filed as inhibitors | 360,000 tested, 0.46% active | Bifunctional 3'-5' exonuclease/ATP-dependent helicase WRN (Homo sapiens), Q14191; further: on the % scale 0 is the no-effect control and ±100 the full control effect; nearly all actives have a fitted effect of over 55% in size
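WRN at 20 nM final was preincubated with compound for 15 min at room temperature; reaction started with 100 nM forked duplex oligonucleotide carrying fluorophore and quencher plus 2 mM ATP (final). Unwinding followed kinetically by red fluorescence (ex 525/em 598 nm).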
Pol kappa inh-1: qHTS for Inhibitors of Polymerase Kappa; DNA polymerase kappa (Homo sapiens), Q9UBT6; purified Pol kappa, fluorescent DNA synthesis assay, 10 min; Potency, µM (highest dose often 107 µM), for the others: top-dose activity, negative = inhibition, most hits filed as inhibitors; 400,000 tested, 0.53% active; AID 588579, 2011; further: on the % scale 0 is the no-effect control and ±100 the full control effect
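Here, compound and 10 nM enzyme are combined for 15 min at room temperature; adding 50 nM substrate (final) starts DNA synthesis, tracked by fluorescence at 0 and 10 min against buffer-only wells.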
FEN1 inh-1: qHTS Assay for the Inhibitors of Human Flap endonuclease 1 (FEN1); Potency, µM (top dose mostly 114 µM), for inactives: top-dose activity change, negative = inhibition, hits mostly inhibitors; 390,000 tested, 0.35% active; AID 588795, 2011; Recombinant FEN1 flap cleavage, fluorescence, 15 min; further: on the % scale 0 is the no-effect control and ±100 the full control effect; nearly all actives have a fitted effect of over 65% in size
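Potency values derive from four-parameter Hill fits of normalized qHTS data. The reaction used 10 nM FEN1 preincubated 15 min at room temperature with compound, then 50 nM DNA substrate, read at 0 and 15 min.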
Pol eta inh-1: qHTS for Inhibitors of Polymerase Eta; DNA polymerase eta (Homo sapiens), Q9Y253; recombinant Pol eta, fluorescent DNA replication assay; Potency, µM (highest dose often 114 µM), for the others: at the highest dose activity change, negative = inhibition, hits mostly inhibitors; 390,000 tested, 1.2% active; AID 588591, 2011; further: on the % scale 0 is the no-effect control and ±100 the full control effect
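Fluorescent replication assay: 50 nM final substrate added after a 15 min room-temperature compound preincubation with 10 nM enzyme. Signal taken at 0 min and again at 10 min.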
POLB inh: qHTS Assay for Inhibitors of DNA Polymerase Beta; P06746; Pol beta primer extension/strand displacement, fluorescence kinetic; Potency, µM (series often up to 114 µM), inactives show at the highest dose activity change, negative = inhibition, most hits filed as inhibitors; 340,000 tested, 1.3% active; AID 485314, 2010; further: on the % scale 0 is the no-effect control and ±100 the full control effect
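Curves were derived by four-parameter Hill fits of normalized qHTS data. The kinetic fluorescent primer-extension read was taken at 0 and 10 min after 50 nM substrate, following a 15 min room-temperature preincubation of 10 nM enzyme with compounds.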
POLI inh: qHTS for Inhibitors of Polymerase Iota | DNA polymerase iota (Homo sapiens), Q9UNA4 | Pol iota fluorescent replication assay, 10 min | Potency, µM (top dose mostly 115 µM), for the others: top-dose activity, negative = inhibition, actives largely listed as inhibitors | 390,000 tested, 1% active
Target sequence (Q9UNA4 whole entry, looked up): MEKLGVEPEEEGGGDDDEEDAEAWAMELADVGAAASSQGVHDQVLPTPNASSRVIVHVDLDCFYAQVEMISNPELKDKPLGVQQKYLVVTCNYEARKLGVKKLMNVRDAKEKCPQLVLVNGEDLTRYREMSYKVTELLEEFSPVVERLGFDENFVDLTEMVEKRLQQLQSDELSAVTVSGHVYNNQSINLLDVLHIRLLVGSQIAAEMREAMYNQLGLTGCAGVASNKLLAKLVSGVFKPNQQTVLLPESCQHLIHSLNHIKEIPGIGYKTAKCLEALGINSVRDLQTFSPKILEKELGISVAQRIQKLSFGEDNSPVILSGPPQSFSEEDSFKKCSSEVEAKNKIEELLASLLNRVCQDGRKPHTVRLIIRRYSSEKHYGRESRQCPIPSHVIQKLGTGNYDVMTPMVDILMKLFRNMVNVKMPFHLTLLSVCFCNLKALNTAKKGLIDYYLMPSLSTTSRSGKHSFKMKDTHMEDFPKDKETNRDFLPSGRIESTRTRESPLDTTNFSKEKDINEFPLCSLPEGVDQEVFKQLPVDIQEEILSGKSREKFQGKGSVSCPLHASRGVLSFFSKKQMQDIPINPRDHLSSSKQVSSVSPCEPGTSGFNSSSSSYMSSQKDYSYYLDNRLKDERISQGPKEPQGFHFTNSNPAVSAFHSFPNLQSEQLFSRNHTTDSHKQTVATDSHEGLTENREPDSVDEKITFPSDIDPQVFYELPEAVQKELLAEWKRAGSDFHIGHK
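Fluorescent replication assay read twice, at 0 min and 10 min after adding 50 nM (final) substrate. Enzyme (10 nM) and compounds were first incubated 15 min at room temperature; enzyme-free buffer wells were negative controls.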
PGK validate: qHTS for inhibitors of Phosphogylcerate Kinase: Hit Validation Screen | Potency, µM (top dose mostly 57.5 µM), inactives show at the top dose activity change, negative = inhibition, actives largely listed as inhibitors | TbPGK coupled GAPDH assay, Kinase-Glo luminescence | 500 tested, 79% active | AID 686980, 2013 | shares compounds with Pol kappa inh-1; further: on the % scale 0 is the no-effect control and ±100 the full control effect; nearly all actives have a fitted effect of over 65% in size
POLI cherry-pick: qHTS for Inhibitors of Polymerase Iota: Confirmatory Assay for Cherry-picked Compounds. shares compounds with Pol kappa inh-1. Pol iota primer extension, TAMRA/BHQ fluorescence. Potency, µM, hits mostly inhibitors. 1,500 tested, 77% active
Pol kappa inh-2: qHTS for Inhibitors of Polymerase Kappa: Confirmatory Assay for Cherry-picked Compounds. shares compounds with Pol eta inh-1. Potency, µM, hits mostly inhibitors. AID 720501, 2013. 920 tested, 76% active. purified Pol-kappa, fluorescent strand-displacement substrate
Pol eta inh-2: qHTS for Inhibitors of Polymerase Eta: Confirmatory Assay for Cherry-picked Compounds; shares compounds with Pol eta inh-1; Pol eta primer extension, TAMRA/BHQ fluorescence, 10 min; Potency, µM, usual class: inhibitors; 2,600 tested, 64% active; AID 720502, 2013
FEN1 inh-2: qHTS Assay for the Inhibitors of FEN1: Confirmatory Assay for Cherry-picked Compounds; 880 tested, 79% active; FEN1 flap cleavage, TAMRA/BHQ2 fluorogenic DNA substrate; shares compounds with FEN1 inh-1; AID 720498, 2013; Potency, µM, usual class: inhibitors; further: nearly all actives have a fitted effect of over 60% in size
WRN helicase inh-2: qHTS for Inhibitors of WRN Helicase: Confirmatory Assay for Cherry-picked Compounds. shares compounds with WRN helicase inh-1. WRN helicase DNA unwinding, fluorescence kinetic. Potency, µM (highest dose often 57.1 µM), without a hit: top-dose activity, negative = inhibition, actives largely listed as inhibitors. 610 tested, 63% active. AID 720497, 2013; further: nearly all actives have a fitted effect of over 65% in size
TO displacement: qHTS for Inhibitors of WRN Helicase: Thiazole Orange DNA Binding Counterscreen; shares compounds with WRN helicase inh-1; thiazole orange DNA binding displacement, fluorescence; Potency, µM (titrated, usually from 57.1 µM), for the others: at the highest dose activity change, negative = inhibition, hits mostly inhibitors; 610 tested, 10% active; AID 720499, 2013;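 further: drop in dye fluorescence marks compound binding to DNA; on the % scale 0 is the no-effect control and ±100 the full control effect; nearly all actives have a fitted effect of over 60% in size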
BLM counter: qHTS for Inhibitors of WRN Helicase: BLM Helicase Counterscreen for WRN Inhibitors | shares compounds with WRN helicase inh-1 | Recombinant BLM helicase DNA unwinding, red fluorescence | Potency, µM (series often up to 57.1 µM), without a hit: at the highest dose activity change, negative = inhibition, most hits filed as inhibitors | 610 tested, 60% active | AID 720503, 2013; further: nearly all actives have a fitted effect of over 60% in size
Numbers without * were called inactive; ? = inconclusive; / = no result shown; [ ] = remark or other dose. The call rests on the fitted dose curve; in most records, active means well fitted curve in the direction sought with a large enough effect; inconclusive means small, poorly fitted or top-dose-only effect, or another doubt; inactive means no such curve, though single readings can be large; an effect the other way counts as inactive or inconclusive. Potency means the concentration at half of the fitted maximal effect.

SMILES | WRN helicase inh-1 | Pol kappa inh-1 | FEN1 inh-1 | Pol eta inh-1 | POLB inh | POLI inh | POLI cherry-pick | Pol kappa inh-2 | Pol eta inh-2 | WRN helicase inh-2 | TO displacement | BLM counter | others
N#C/C(=C\c1ccc(O)c(O)c1)C(=O)N1CCCC1 | 2%[11.6 µM] | -14% | -6% | ? | -19% | ? | / | / | / | / | / | /
CC(=O)Nc1nc(-c2ccccc2)cc(-c2ccco2)c1C#N | 2% | -3% | -5% | -4% | / | 11% | / | / | / | / | / | /
CC(=O)Nc1ccc2nc3c(=O)[nH]c(=O)[nH]c3nc2c1 | / | 28µM* | 28µM* | / | 28µM* | 8.9µM* | 12* | 2.4* | 17* | 3.8µM* | 29% | 1.4µM* | FEN1 inh-2=38*
Cc1cccc(NC(=O)c2ccc3nc(CCc4ccccc4)oc3c2)c1C | / | -9%[60.1 µM] | 5% | -5% | 4% | -15% | / | / | / | / | / | /
CCc1ccc(C(=O)c2cn(CC(=O)Nc3cccc(OC)c3)c3ccc(OC)cc3c2=O)cc1 | / | 89µM* | 40µM* | 40µM* | 8.9µM* | 13µM* | 8.4* | / | ? | 19µM* | -6% | 4.3µM* | FEN1 inh-2=67*
Cc1[nH]n(C(N)=S)c(=O)c1N=Nc1cccc([N+](=O)[O-])c1C | -4% | -4% | 4% | -10% | -9% | -5% | / | / | / | / | / | /
COc1ccc(/C=C2/SC(=O)N(CCC(=O)Nc3ccc(C)cc3)C2=O)cc1OC | / | / | / | / | -1% | / | / | / | / | / | / | /
N#CNC(=O)c1ccc(-n2cccc2/C=C2\NC(=O)N(CC(=O)Nc3ccc(Cl)cc3)C2=O)cc1 | / | / | / | / | / | / | 6.7* | 4.7* | ? | 4.3µM* | ? | 0.96µM* | FEN1 inh-2=24*
CC(C)c1nn2c(=O)cc(COC(=O)c3ccccc3NC(=O)c3cccc(Cl)c3)nc2s1 | / | -10%[60.1 µM] | 19% | -1% | -1% | 27% | / | / | / | / | / | /
Cc1c(Br)c(=O)oc2c(Br)c(O)c(O)cc12 | 16µM* | 22µM* | 28µM* | 3.2µM* | 4.5µM* | 13µM* | 24* | / | 5.4* | 3.8µM* | ? | 3.4µM* | PGK validate=6.5µM*;FEN1 inh-2=30*
COCCCNC(=O)/C(C#N)=C/c1ccc(OCC(=O)O)c(OC)c1 | ? | 22µM* | ? | 2.5µM* | 3.5µM* | 10µM* | 19* | / | 27* | 19µM* | ? | 5.4µM*
Cc1nc(S/C(=C\c2ccc(-c3ccc(C(=O)O)c(Cl)c3)o2)C(=O)O)n[nH]1 | 40µM* | 8.9µM* | ? | 5µM* | 10µM* | 3.2µM* | 17* | / | 5.4* | 1.2µM* | ? | 19µM* | PGK validate=15µM*;FEN1 inh-2=43*
C[n+]1cccc(C2C(C#N)=C(N)Oc3c2ccc2ccccc32)c1 (configuration not stated) | 28% | -23% | -24% | -14% | 7% | 109% | / | / | / | / | / | /
O=C1NN(c2ccccc2)C(=O)/C1=C/c1ccc(-c2ccc(Cl)c(C(=O)O)c2)o1 | 35µM* | ? | ? | 7.1µM* | 13µM* | ? | 42* | / | 30* | 19µM* | -18% | ?
Cc1c(C(=O)N2CCC2(C)C(=O)O)oc2ccccc12 (configuration not stated) | 2% | / | / | / | / | / | / | / | / | / | / | /
O=C(CCN1C(=O)/C(=C/c2ccco2)SC1=S)Nc1ccc(C(=O)O)c(O)c1 | 45µM* | 20µM* | 35µM* | 4.5µM* | ? | 4µM* | 30* | 17* | ? | 17µM* | -28% | 22µM* | FEN1 inh-2=85*
COc1cc(NC(=O)c2noc3c2CCC3)c(OC)cc1Cl | ? | 32µM* | ? | 18µM* | 10µM* | ? | 38* | / | 38* | ? | -5% | 22µM*
CCn1c(SCc2nc3sc(C(=O)O)c(C)c3c(=O)[nH]2)nc2ccccc21 | 20µM* | 3.5µM* | 13µM* | 0.71µM* | 8.9µM* | 2.8µM* | 9.5* | / | 2.7* | 6.8µM* | 12µM* | 19µM* | PGK validate=?;FEN1 inh-2=21*
COc1ccccc1NC(=O)C1=C(C)Nc2ncnn2C1c1ccccn1 (configuration not stated) | / | 1% | -14% | -23% | 23% | 9% | / | / | / | / | / | /
O=C(CSc1nn(-c2ccccc2)c(=S)s1)Nc1ncccn1 | -9% | -5% | -8% | 4% | 1% | 27% | / | / | / | / | / | /
CCc1ccc2[nH]cc(S(=O)(=O)c3ccc(C(C)C)cc3)c(=O)c2c1 | / | -14% | -6% | -2% | 1% | 6% | / | / | / | / | / | /
